Source: PubChem BioAssay
The source made the active and inactive calls. Unless noted, no rule for the calls is given here.

What was measured:
[1] = tested on: Wnt5a (protein binding on small-molecule microarray); test: small molecules binding Wnt5a protein – biophysical, small-molecule microarray, 635/667 nm fluorescence, primary screen (AID 1142); settings: 635 nm fluorescence, higher = more signal;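 also: fluorescence read at 667 nm with signal to noise per printed feature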
[2] = ATP-based viability of Huh7 replicon cells – cell-based, CellTiter-Glo luminescence, basal, 48 h, cytotoxicity control for HCV replication inhibitor project, primary screen (AID 1143); settings: higher = more signal, called active from +8 up or from −8 down;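 also: Huh7 hepatoma cells carrying a hepatitis C replication reporter with no stimulus; test concentration not given here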
[3] = Pseudomonas biofilm growth suppression – PAO1 strain, BacTiter-Glo luminescence, LB-PBS, primary screen (AID 1144); settings: P. aeruginosa PAO1 biofilm, 12 h, higher = more signal
[4] = basal CRE-LacZ reporter activity in PC12 – cell-based, unstimulated, primary screen (AID 1145); settings: no forskolin, luminescence, 4.5 h, higher = more signal, called active from +8 up or from −8 down
[5] = forskolin-driven CRE-LacZ activity in PC12 – cell-based, CRE-LacZ reporter, forskolin-stimulated, primary screen (AID 1146); settings: luminescence, 4.5 h, higher = more signal, called active from +8 up or from −8 down;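 also: PC12 cells with 6xCRE LacZ reporter stimulated by forskolin 10 µM; beta-galactosidase reporter signal reflecting CREB driven transcription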
[6] = target: Streptavidin (Streptomyces avidinii) (UniProt P22629); test: compounds binding control protein streptavidin – biophysical, small-molecule microarray, 635/667 nm fluorescence, artefact control for SMM compound annotation, primary screen (AID 1147); settings: higher = more signal;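 also: signal reflects streptavidin binding to arrayed compounds as a control protein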
Streptavidin (Streptomyces avidinii), sequence (P22629 whole entry, looked up): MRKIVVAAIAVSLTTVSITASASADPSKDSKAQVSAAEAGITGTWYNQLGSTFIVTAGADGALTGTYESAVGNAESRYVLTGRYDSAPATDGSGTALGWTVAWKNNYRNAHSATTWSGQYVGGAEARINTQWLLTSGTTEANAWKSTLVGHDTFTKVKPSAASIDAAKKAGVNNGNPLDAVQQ

[7] = probe aInhba binding on compound microarray – biochemical, small-molecule microarray, 635/667 nm fluorescence, primary screen (AID 1148); settings: higher = more signal;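 also: score merges 667nm spot fluorescence with signal-to-noise for antibody binding to printed compounds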
[8] = target: Torsin-1A (Homo sapiens) (UniProt O14656); test: TOR1A wild-type binding on microarray – cell lysate, small-molecule microarray, lysate, 635/667 nm, primary screen (AID 1149); settings: COS7 hTOR1A-WT lysate, 635 nm fluorescence, higher = more signal
Torsin-1A (Homo sapiens), sequence (O14656 whole entry, looked up): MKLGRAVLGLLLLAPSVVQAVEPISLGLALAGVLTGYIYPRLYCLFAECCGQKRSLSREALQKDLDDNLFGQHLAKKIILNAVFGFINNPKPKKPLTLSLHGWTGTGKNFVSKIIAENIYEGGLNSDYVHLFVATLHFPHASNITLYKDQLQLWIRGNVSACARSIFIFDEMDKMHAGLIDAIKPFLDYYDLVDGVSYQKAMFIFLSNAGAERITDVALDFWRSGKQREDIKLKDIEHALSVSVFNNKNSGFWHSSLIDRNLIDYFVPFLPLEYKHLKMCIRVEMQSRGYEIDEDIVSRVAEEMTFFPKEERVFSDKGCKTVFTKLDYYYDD

[9] = target: Torsin-1A (Homo sapiens) (UniProt O14656); test: torsin A mutant lysate binding on microarrays – cell lysate, small-molecule microarray, COS7 lysate, 635/667 nm fluorescence, primary screen (AID 1150); settings: COS7 hTOR1A mutant lysate, 635 nm fluorescence, higher = more signal;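 also: score pools 667 nm emission and signal to noise measuring lysate protein binding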
[10] = tested on: Sonic hedgehog protein (Shh); test: Sonic hedgehog microarray binding compounds – biochemical, small-molecule microarray, 635/667 nm fluorescence, primary screen (AID 1151); settings: 635 nm fluorescence, higher = more signal;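 also: Shh protein binding to compounds spotted on small-molecule microarray slides; score combines spot fluorescence intensity with signal-to-noise across triplicate slides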
[11] = optical density shifts of acrAB sulA E. coli – strain DRC41, OD650, 48 h, E. coli filamentation inducer project, primary screen (AID 1152); settings: higher = more signal, called active from +8 up or from −8 down;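 also: E. coli MC1000 strain DRC41 lacking acrAB efflux pump and sulA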
[12] = probe aLefty1 binding on compound microarray – biochemical, small-molecule microarray, 635/667 nm fluorescence, primary screen (AID 1153); settings: higher = more signal;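 also: score merges spot fluorescence with signal-to-noise ratio from the scanned slide images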
[13] = plasmodial surface anion channel blockers, osmotic lysis – cell-based, P. falciparum Indochina, OD700, 1 h, primary screen (AID 1154); settings: P. falciparum Indochina infected RBC osmotic lysis, higher = more signal, called active from +8 up or from −8 down
[14] = plasmodial surface anion channel blockers, osmotic lysis – cell-based, P. falciparum Indochina, OD700, 2 h, primary screen (AID 1155);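 also: lysis reports solute entry through the parasite surface anion channel PSAC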; settings: P. falciparum Indochina infected erythrocytes, higher = more signal, called active from +8 up or from −8 down
[15] = changes in parasitized red cell lysis, either direction – P. falciparum Indochina, OD700, 3 h, PSAC antagonist project, primary screen (AID 1156); settings: P. falciparum-infected erythrocytes, osmotic lysis, higher = more signal, called active from +8 up or from −8 down
[16] = plasmodial surface anion channel blockers, osmotic lysis – cell-based, P. falciparum Indochina, OD700, 18 h, primary screen (AID 1157); settings: P. falciparum Indochina infected erythrocytes, osmotic lysis OD700, 18 h; higher = more signal, called active from +8 up or from −8 down
[17] = S6 kinase pathway phospho-S6 level changes – cell-based, A549, cytoblot, luminescence, serum-stimulated, primary screen (AID 1158); settings: 5 h, higher = more signal;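 also: serum-stimulated A549 lung adenocarcinoma cells; signal is phosphorylated S6 detected by cytoblot immunostaining with HRP secondary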
[18] = target: NADPH oxidase 2 (Homo sapiens) (UniProt P04839); test: compounds shifting NOX2 Amplex Red fluorescence – cell-based, HEK293-NOX2, PMA-stimulated, NOX inhibitor project, primary screen (AID 1159); settings: 45 min, higher = more signal, called active from +8 up or from −8 down; also: test concentration not given here
NADPH oxidase 2 (Homo sapiens), sequence (P04839 whole entry, looked up): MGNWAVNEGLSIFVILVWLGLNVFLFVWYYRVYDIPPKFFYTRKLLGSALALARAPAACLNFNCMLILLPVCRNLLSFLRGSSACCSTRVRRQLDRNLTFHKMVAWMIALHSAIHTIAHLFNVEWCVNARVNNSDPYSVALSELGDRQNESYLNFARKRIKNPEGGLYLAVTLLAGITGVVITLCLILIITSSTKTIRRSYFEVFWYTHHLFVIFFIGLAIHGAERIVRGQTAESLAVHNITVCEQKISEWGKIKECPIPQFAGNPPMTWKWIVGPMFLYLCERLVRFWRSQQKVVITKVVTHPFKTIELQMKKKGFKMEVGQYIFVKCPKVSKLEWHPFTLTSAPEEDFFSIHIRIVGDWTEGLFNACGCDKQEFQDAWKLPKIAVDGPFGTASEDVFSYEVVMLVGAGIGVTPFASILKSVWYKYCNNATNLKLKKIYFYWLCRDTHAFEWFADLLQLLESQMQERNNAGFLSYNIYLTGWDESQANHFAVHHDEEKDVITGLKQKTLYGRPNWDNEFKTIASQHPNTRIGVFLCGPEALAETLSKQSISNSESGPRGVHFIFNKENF

[19] = target: NADPH oxidase 4 (Homo sapiens) (UniProt Q9NPH5); test: compounds shifting NOX4 Amplex Red fluorescence – cell-based, HEK293-NOX4, tetracycline-induced, NOX inhibitor project, primary screen (AID 1160); settings: HEK293-NOX4, Amplex Red H2O2 fluorescence, 45 min; higher = more signal, called active from +8 up or from −8 down
NADPH oxidase 4 (Homo sapiens), sequence (Q9NPH5 whole entry, looked up): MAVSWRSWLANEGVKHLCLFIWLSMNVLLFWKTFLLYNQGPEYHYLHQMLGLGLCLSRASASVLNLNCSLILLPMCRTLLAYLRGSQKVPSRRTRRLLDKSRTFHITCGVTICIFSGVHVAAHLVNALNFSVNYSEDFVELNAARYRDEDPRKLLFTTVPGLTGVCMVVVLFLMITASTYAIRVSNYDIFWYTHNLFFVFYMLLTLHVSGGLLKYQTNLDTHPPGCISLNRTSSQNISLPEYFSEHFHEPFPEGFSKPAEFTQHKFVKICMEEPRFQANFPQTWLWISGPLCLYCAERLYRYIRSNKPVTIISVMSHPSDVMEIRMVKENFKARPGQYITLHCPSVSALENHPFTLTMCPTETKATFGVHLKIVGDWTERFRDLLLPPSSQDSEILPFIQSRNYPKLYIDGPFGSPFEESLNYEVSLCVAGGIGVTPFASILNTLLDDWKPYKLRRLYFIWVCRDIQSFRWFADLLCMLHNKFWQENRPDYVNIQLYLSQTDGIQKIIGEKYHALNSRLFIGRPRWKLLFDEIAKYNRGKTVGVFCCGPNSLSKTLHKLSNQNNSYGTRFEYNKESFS

[20] = target: NADPH oxidase 5 (Homo sapiens) (UniProt Q96PH1); test: compounds shifting NOX5 Amplex Red fluorescence – cell-based, HEK293-NOX5, NOX inhibitor project, primary screen (AID 1161); settings: HEK293-NOX5, ionomycin, 45 min, higher = more signal
NADPH oxidase 5 (Homo sapiens), sequence (Q96PH1 whole entry, looked up): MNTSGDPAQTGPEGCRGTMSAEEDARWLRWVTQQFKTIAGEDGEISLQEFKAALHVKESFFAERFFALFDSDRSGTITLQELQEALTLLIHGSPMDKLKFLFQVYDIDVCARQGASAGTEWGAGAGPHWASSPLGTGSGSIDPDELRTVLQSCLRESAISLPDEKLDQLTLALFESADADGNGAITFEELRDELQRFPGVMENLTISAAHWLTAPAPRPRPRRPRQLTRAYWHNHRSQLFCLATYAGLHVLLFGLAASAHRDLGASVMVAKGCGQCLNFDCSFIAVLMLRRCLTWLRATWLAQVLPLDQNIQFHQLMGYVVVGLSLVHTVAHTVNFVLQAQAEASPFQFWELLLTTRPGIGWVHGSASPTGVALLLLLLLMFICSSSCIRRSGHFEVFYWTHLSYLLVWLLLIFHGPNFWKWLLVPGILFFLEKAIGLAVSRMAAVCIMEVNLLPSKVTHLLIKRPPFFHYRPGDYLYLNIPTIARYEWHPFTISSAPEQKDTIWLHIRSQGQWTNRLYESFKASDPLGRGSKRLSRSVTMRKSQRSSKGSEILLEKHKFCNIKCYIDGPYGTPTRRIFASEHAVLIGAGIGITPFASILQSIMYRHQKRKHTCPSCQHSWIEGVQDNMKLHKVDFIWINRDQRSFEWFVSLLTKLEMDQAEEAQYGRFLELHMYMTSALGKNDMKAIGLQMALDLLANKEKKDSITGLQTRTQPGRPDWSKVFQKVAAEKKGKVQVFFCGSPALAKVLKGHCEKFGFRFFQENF

Row | SMILES | composite z-score [1] | z-score [2] | z-score [3] | z-score [4] | z-score [5] | composite z-score [6] | composite z-score [7] | composite z-score [8] | composite z-score [9] | composite z-score [10] | z-score [11] | composite z-score [12] | z-score [13] | z-score [14] | z-score [15] | z-score [16] | z-score [17] | z-score [18] | z-score [19] | z-score [20]
1 | CC(C)[Si](C#C[Si](C(C)C)(C(C)C)C(C)C)(O[C@H](C)c1cn(Cc2ccccc2)nn1)C(C)C | 0.0406 | -0.182 (inactive) | -0.324 (inactive) | -0.0848 (inactive) | -0.624 (inactive) | 1.32 | -0.0405 | 0.709 | 0.5 | 0.372 | 1.82 (inactive) | 0.0509 | -0.0395 (inactive) | 0.0422 (inactive) | -0.915 (inactive) | 0.0635 (inactive) | -0.217 | 0.667 (inactive) | -0.748 (inactive) | -2.82
2 | COCCOC(=O)N1C(=O)[C@@]2(c3cc(C#CC4(O)CCCCCC4)ccc31)[C@H](C(=O)Nc1nc3ccccc3s1)[C@H]1C(=O)O[C@H](c3ccccc3)[C@H](c3ccccc3)N1[C@@H]2c1ccccc1OCCO | 0.82 | -2.5 (inactive) | 0.451 (inactive) | 0.212 (inactive) | -0.192 (inactive) | 0.845 | -0.0762 | 0.61 | 0.144 | 0.976 | 0.736 (inactive) | 0.282 | 2.48 (inactive) | 1.81 (inactive) | 0.895 (inactive) | 0.948 (inactive) | 0.476 | 1.85 (inactive) | 0.572 (inactive) | 0.908
3 | O=C1O[C@@H](c2ccccc2)[C@@H](c2ccccc2)N2[C@@H](c3ccc(OCCO)cc3)[C@]3(C(=O)Nc4ccc(C#CC5=CCCCC5)cc43)[C@@H](C(=O)N3CCCCCCC3)[C@H]12 | 1.18 | -2.05 (inactive) | -0.334 (inactive) | 0.568 (inactive) | 0.509 (inactive) | 2.92 | 1.93 | 1.58 | 2.02 | 1.37 | 0.343 (inactive) | 2.14 | 3.46 (inactive) | 1.85 (inactive) | 0.501 (inactive) | 1.03 (inactive) | -0.262 | 0.463 (inactive) | 0.159 (inactive) | 0.293
4 | CC1CC/C=C\[C@H]2OC34C=CCN(Cc5ccccc5)C(=O)[C@H]3N(C(C)CO)C(=O)[C@@H]4C2C(=O)O1 (stereo not given in full) | -0.125 | 0.0111 (inactive) | 0.647 (inactive) | 1.68 (inactive) | -0.0203 (inactive) | -0.556 | -0.0822 | -0.859 | -0.119 | 0.473 | 0.537 (inactive) | -0.0984 | 0.16 (inactive) | 0.365 (inactive) | 1.8 (inactive) | 0.425 (inactive) | -0.0395 | 0.799 (inactive) | -0.657 (inactive) | 1.27
5 | Cc1ccc(S(=O)(=O)N2C[C@@H](C(=O)O)[C@H](Sc3ccccc3)C[C@H]2c2ccccc2)cc1 | 0.731 | -0.763 (inactive) | -0.103 (inactive) | -0.667 (inactive) | -0.356 (inactive) | 1.26 | 0.0403 | 0.301 | 0.714 | -0.156 | -1.37 (inactive) | 0.409 | 1.7 (inactive) | 0.932 (inactive) | 0.369 (inactive) | 0.806 (inactive) | -0.33 | 1.63 (inactive) | 0.111 (inactive) | 1.73
6 | COCCCNC(=O)[C@@]1(Cc2ccccc2CN=[N+]=[N-])N=C(c2ccc(OCCCO)cc2)O[C@H]1c1ccccc1CN=[N+]=[N-] | 1.08 | -5.48 (inactive) | -1.5 (inactive) | 0.76 (inactive) | -1.68 (inactive) | 0.521 | -0.0195 | 0.0552 | 0.511 | -0.933 | 1.16 (inactive) | 0.123 | 31.4 (active) | 48.5 (active) | 2.97 (inactive) | 26.4 (active) | 2.88 | -3.05 (inactive) | -0.796 (inactive) | -1.91
7 | CCCCN1CC=CC23O[C@@H]4/C=C\CCCOC(=O)C4[C@H]2C(=O)N(CCCO)[C@@H]3C1=O (stereo not given in full) | -0.311 | 0.275 (inactive) | 0.0302 (inactive) | -0.0778 (inactive) | 0.241 (inactive) | -1.3 | -0.105 | -1.36 | -1.64 | -0.0567 | -0.0884 (inactive) | 0.0927 | 0.897 (inactive) | 0.611 (inactive) | -0.746 (inactive) | 0.0888 (inactive) | -0.207 | 1.59 (inactive) | 0.593 (inactive) | 2.02
8 | O=C1C2C=CC(C(O)C=Cc3ccc([N+](=O)[O-])cc3)N(Nc3ccccc3F)C2C(=O)N1c1ccccc1 (stereo not given) | 0.265 | -0.071 (inactive) | 0.0113 (inactive) | -0.424 (inactive) | -0.156 (inactive) | 1.77 | 0.095 | 0.422 | 0.31 | -0.0025 | -1.37 (inactive) | 0.329 | 13.1 (active) | 3.11 (inactive) | 0.105 (inactive) | 1.59 (inactive) | -0.832 | -1.43 (inactive) | -3.02 (inactive) | -3.26
